Peg3 promoter – Peg3 promoter-driven luciferase inhibitors, primary screen, cell-based, HeLa, luciferase luminescence; actives 1.7% (n = 360,000); HeLa PEG-Prom luciferase reporter, overnight; inhibition, % at 20 µM;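 active = inhibition of at least 50% at 20 µM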
HIF-2a block – HIF-2a reporter inhibitors, primary screen, luminescence, 786-0 RCC cells; inhibition, % at 18.8 µM; 786-0 RCC cells HIF-2a reporter, luciferase luminescence, overnight; actives 0.72% (n = 360,000);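 active = inhibition of the luminescence signal of 40% or more relative to plate controls, in a single-dose primary screen at 18.75 µM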
Shn3 inh set2 – reduction of Shn3 3'UTR firefly luciferase signal, primary screen, Schnurri-3 inhibitor project, cell-based, Clone20 osteoblasts, set 2; AID 588674, 2011; Clone20 osteoblast Shn3 3'UTR firefly luciferase, 24 h; actives 0.52% (n = 360,000); inhibition, % at 12.5 µM;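 active = mean inhibition of at least 75% with every replicate also reaching 75%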
CF NFkB block – inhibitors of PAF-induced NF-kB signaling, primary screen, cell-based, GFP fluorescence, uHTS. actives 0.86% (n = 360,000). AID 588850, 2011. inhibition, % at 5 µM. KKLEB NF-kB-GFP reporter, GFP fluorescence overnight;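 active = at least 50% inhibition at 5 µM, scaled per plate between neutral and stimulator controls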;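 also: PAF is a Pseudomonas aeruginosa culture filtrate used as stimulus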
KKLEB tox – cytotoxicity in KKLEB CF airway cells, primary screen, cytotoxicity control for CF NF-kB inhibitor project, cell-based, uHTS, fluorescence assay plates; KKLEB CF airway cells viability, ATPlite luminescence, overnight; hits give low values; cells stimulated with P. aeruginosa culture filtrate; activity change (cytotoxicity), % at 5 µM; actives 0.36% (n = 360,000); AID 602141, 2011;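 active = corrected activity change at or below -50% at 5 µM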
TRPM1 prom inh – inhibitors of MITF-dependent TRPM1 promoter reporter, primary screen, cell-based, SK-MEL-5, single point, luciferase; SK-MEL-5 TRPM1 promoter luciferase, 24 h; inhibition, % at 12.5 µM; actives 0.83% (n = 330,000); AID 488899, 2010;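 active = mean inhibition across replicates of 60% or more, whatever share of single replicates reaches that level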
Numbers stand for hits; 0 = inactive; - = no result shown; ! = repeats disagree. An excerpt weighted towards active compounds, which were near 2.8% of everything screened.

SMILES	Peg3 promoter	HIF-2a block	Shn3 inh set2	CF NFkB block	KKLEB tox	TRPM1 prom inh
CCOc1ccc(/C=C2\SC(=S)N(CCC(=O)O)C2=O)cc1	0	91	0	0	0	85
CC(C)N1CCC1(C)C(=O)Nc1cc(-c2ccccc2)nn1C (stereo not drawn)	0	0	0	0	0	-
CC(C)c1ccc(S(=O)(=O)/N=C2\C=C(NS(=O)(=O)c3ccccc3)C(=O)c3ccccc32)cc1	0	0	0	73.7	0	0
COc1cccc(OCC(=O)Nc2ccccc2C(=O)Nc2ccc(C(=O)O)cc2)c1	0	0	0	0	0	0
CCN1CCN(C2=C(NS(=O)(=O)c3ccc(NC(C)=O)cc3)C(=O)c3ccccc3C2=O)CC1	0	0	0	0	0	0
COc1ccc(S(=O)(=O)N2CCCC2CNC(=O)C(=O)Nc2ccc(C)cc2)cc1 (stereo not drawn)	0	0	0	0	0	0
Cc1cc(NC(=O)c2ccc(C#N)cc2)on1	0	0	0	0	0	0
Cc1cccc(N(C(=O)CNC(=O)c2cccs2)C(C(=O)NC2CCCC2)c2ccncc2)c1 (stereo not drawn)	0	0	0	0	0	0
COc1ccc(C(=O)c2ccc(Cl)c([N+](=O)[O-])c2)cc1	0	0	0	64	0	64
CC#CCN1c2ccccc2[C@]23C[C@@H](C(=O)OC)N(C(=O)OCC)C2=NC(C(=O)OC)=C(C(=O)OC)[C@H]13	0	0	0	0	0	0
Cc1ccc2c(cnn2C(=O)CCC(=O)NC2CCCCC2)c1	0	0	0	0	0	-
OCCC1CN(Cc2nc3ccccc3s2)CCN1CCc1ccccc1 (stereo not drawn)	0	0	0	0	0	0
COc1ccccc1NC(=O)COC(=O)C1CC2CCCC(C1)C2=O (stereo not drawn)	0	0	0	0	0	0
CC1CC(C)(C)Nc2ccc(N=O)cc21 (stereo not drawn)	84	0	93	71	0	61
O=C(c1cnn2c1NC(c1ccco1)CC2C(F)(F)F)N1CCN(c2cccc(Cl)c2)CC1 (stereo not drawn)	50.1	0	0	0	0	0
CC(C)Oc1ccc(CNC(=O)CC(c2ccccc2)c2cc(Cl)ccc2O)cc1 (stereo not drawn)	0	0	0	0	0	0
O=C(c1ccc(NS(=O)(=O)c2cccc(F)c2)cc1)N1CCCCC1	0	0	0	0	0	0
O=S1(=O)CCN2N=C(C3CC3)SC2=N1	0	0	0	0	0	0
CCc1ccc(/C=C2\SC(=S)N(CCC(=O)Nc3cc(C)on3)C2=O)cc1	0	82	0	0	0	0
S=C(NN=Cc1ccccn1)N(Cc1ccccn1)Cc1ccccn1	0	0	0	0	0	74
Cn1nnnc1Sc1c(Cl)cccc1[N+](=O)[O-]	0	0	0	0	0	0
COc1cc(NC(=O)c2ccccc2)c(OC)cc1NC(=O)CN1CCN(c2ccccn2)CC1	0	0	0	0	0	0
CC(C)=CCC/C(C)=C/CNC(=O)CC1C[C@H](C(=O)N(C(C)C)C(C)C)[C@@]2(C)c3[nH]c4ccccc4c3CCN2C1=O (stereo partly drawn)	89	0	0	0	0	0
CCc1nc2ccc(C(=O)Nc3cc(-c4ccccc4)ccc3OC)cn2c1N(C)Cc1nccs1	67	0	0	0	0	-
Cc1ccccc1C(=O)N1CCN(S(=O)(=O)c2ccccc2)CC1	0	0	0	0	0	0
SMILES	Peg3 promoter	HIF-2a block	Shn3 inh set2	CF NFkB block	KKLEB tox	TRPM1 prom inh
CN(C)S(=O)(=O)c1cccc(N=c2scc(-c3ccc4c(c3)NC(=O)CO4)n2CC2CCCO2)c1 (stereo not drawn)	0	0	86	0	0	0
Cc1cc(C)n(-c2ccc([N+](=O)[O-])cc2)n1	107	0	0	0	0	0
CCc1cccc2sc(N3CCN(C(=O)c4ccc([N+](=O)[O-])o4)CC3)nc12	0	0	0	0	0	77
COc1cc(/C=N/NC(=O)c2ccc(COc3cc(C)ccc3C(C)C)cc2)cc(OC)c1O	0	69.0	0	0	0	0
Cc1ccc(OCC(=O)c2cc(C)n(CC(F)(F)F)c2C)c([N+](=O)[O-])n1	0	0	0	0	0	0
[O-][n+]1c2ccccc2[n+]([O-])c2cc(O)ccc21	0	0	0	0	0	0
N#CCCn1cc(/C=N/N=C2\NC(=O)C(CC(=O)O)S2)c(-c2ccc(F)cc2)n1 (stereo not drawn)	0	0	0	0	0	0
COc1ccc(/C=C2/SC(=S)N(CCCC(=O)N3CCN(C)CC3)C2=O)cc1	0	69	0	0	0	0
CC(=NNC(=S)N1CCN(c2ccccn2)CC1)c1nccs1	0	0	85	66	0	-
CC(C)(C)S(=O)N1Cc2cc(C(=O)O)nc(-c3cccc(-c4cc5ccccc5o4)c3)c2[C@H]1CCO (stereo partly drawn)	0	0	0	0	0	-
O=C(COc1ccc(Cl)cc1)Nc1cc(S(=O)(=O)N2CCCCC2)ccc1N1CCCCC1	0	0	0	0	0	0
O=C(O)c1cccc2c1C(=O)c1ccccc1C2=O	0	0	0	0	0	0
Cc1cc(-n2c(C)cc(C(=O)CCl)c2C)no1	75	0	0	0	0	76
CCOc1cc(/C=N\NC(=O)Cc2ccccc2)ccc1OCC(=O)Nc1ccc(C)c(C)c1	0	0	0	0	0	64.0
N#CC1=C(N)N2C(=C(C#N)C13CCN(Cc1ccccc1)CC3)Nc1ccccc12	0	0	0	0	0	0
Cc1ccc2c(c1)C(c1ccccc1)N(C(=O)c1ccc3c(c1)OCO3)CC(=O)N2 (stereo not drawn)	0	0	0	0	0	0
CCOc1ccc(OCc2ccc(C(=O)N/N=C(\C)c3ccccn3)cc2)cc1	0	0	92	0	0	0
Cc1cccc(OCC(=O)Nc2nnc(S(=O)(=O)N3CCCCCC3)s2)c1	0	0	0	0	0	0
CCN1CCN(C2=C(NS(=O)(=O)c3ccc(C)cc3)C(=O)c3ccccc3C2=O)CC1	0	0	0	0	0	70
CCN(CC(=O)NCc1cccs1)c1ccc(S(=O)(=O)N2CCN(C)CC2)cn1	0	0	0	0	0	0
CCOc1ccc(/C=C2/SC(=S)N(CCC(=O)Nc3ccc(C(=O)O)cc3)C2=O)cc1	0	0	0	0	0	0
CCOC(=O)CSc1nnc(NC(=O)c2ccc3c(c2)OCO3)s1	0	54	0	0	0	0
NC(=O)c1ccsc1NC(=O)CN1CCN(S(=O)(=O)c2ccccc2C(F)(F)F)CC1	61	0	0	0	0	0
Cc1cc(C)n2nc(C(=O)OCC(=O)NCc3ccc(F)cc3)nc2n1	0	0	0	0	0	0
COCCn1c(=N)c(S(=O)(=O)c2ccc(F)cc2)cc2c(=O)n3ccccc3nc21	0	0	0	0	0	0
CCOC(=O)c1c(-c2ccccc2)nnn1-c1nc(OCC)nc(N2CCCCC2)n1	53	0	0	0	0	0

High-throughput results deposited in PubChem BioAssay by several laboratories.
